Bead autofluor = counter-screen for toxin protease inhibitors: compound fluorescence. fluorescence intensity (concentration not given with the values). 360,000 compounds, 3.1% hits. compound autofluorescence counterscreen, microsphere flow cytometry; active compounds read high; in the data active means fluorescence intensity above about 16000; inconclusive means no clear call, values can overlap the other calls
Anthrax LF inh2 = anthrax lethal factor protease inhibition; 360,000 compounds, 0.12% hits; multiplex microsphere protease cleavage assay, LF; inhibition, % at 10 µM; AID 588501; P15917; further: plate controls were buffer without enzyme for full effect and enzyme alone for no effect
BoNT-A LC inh2 = BoNT A light chain protease inhibition; multiplex microsphere protease substrate cleavage, flow cytometry; inhibition, % at 10 µM; 360,000 compounds, 0.17% hits; AID 588499; further: plate controls were buffer without enzyme for full effect and enzyme alone for no effect
BoNT F protease = inhibitors of Botulinum neurotoxin F light chain protease | AID 588497 | 360,000 compounds, 0.22% hits | inhibition, % at 10 µM | Multiplex microsphere protease cleavage assay, flow cytometry; in the data active means inhibition above about 35%, passing the limit was not always enough; inconclusive means no clear call, values can overlap the other calls; further: plate controls were buffer without enzyme for full effect and enzyme alone for no effect
* = called active by the depositor. Rows were chosen to be rich in hits. Some 3.5% of all compounds tested hit in one or more screens of this group. Unless noted, no stated cut-off is given here; in the data, active means inhibition above about 30%; inconclusive means no clear call, values can overlap the other calls; inactive means below that.

Screening COC(=O)c1cn[nH]c1NC(=S)Nc1ccc(C)cc1Cl returned Bead autofluor 23473*, Anthrax LF inh2 0, BoNT-A LC inh2 inconclusive and BoNT F protease -2.
Screening CCCN1C(=O)c2cccc3c(N4CCCCC4)ccc(c23)C1=O returned Bead autofluor 4642, Anthrax LF inh2 14, BoNT-A LC inh2 32* and BoNT F protease 11.
`CC1CCCN(Cc2c(O)ccc3c(=O)c(-c4nc5ccccc5s4)c(N)oc23)C1` (stereo not given) gave Bead autofluor 25322*, Anthrax LF inh2 -4, BoNT-A LC inh2 inconclusive and BoNT F protease -10.
For O=C(c1ccccc1)[C@@H]1[C@@H](C(=O)c2ccc(F)cc2)[C@@]2(C(=O)Nc3ccccc32)[C@H]2c3ccccc3C=CN12 the results were Bead autofluor 7809, Anthrax LF inh2 29, BoNT-A LC inh2 39* and BoNT F protease 17.
Screening CN1OC[C@@H]2CN(Cc3ccc4c(c3)OCO4)[C@H](c3ccc(N4CCCCC4)cc3)C[C@@H]21 returned Bead autofluor 23460*, Anthrax LF inh2 -22, BoNT-A LC inh2 -15 and BoNT F protease 15.
Nc1c(S(=O)(=O)c2ccccc2)cnc2c(-c3ccc(F)cc3)cnn12 was read as Bead autofluor 15012, Anthrax LF inh2 -3, BoNT-A LC inh2 4 and BoNT F protease 6.
`CCCCn1c(O)c(C=NCCN2CCCCC2)c(=O)[nH]c1=O` gave Bead autofluor 2516, Anthrax LF inh2 1, BoNT-A LC inh2 -1 and BoNT F protease -6.
COc1cccc(N2CCN(CC(=O)NC(=O)NC3CCCCC3)CC2)c1 was read as Bead autofluor 5928, Anthrax LF inh2 -1, BoNT-A LC inh2 0 and BoNT F protease -2.
Cc1cc(NC(=O)Cc2ccccc2)c2ccccc2n1 was read as Bead autofluor 4658, Anthrax LF inh2 2, BoNT-A LC inh2 0 and BoNT F protease -4.
`COc1ccc(CN2CCN(CC(=O)Nc3ccccc3C(=O)NC3CC3)CC2)cc1F` gave Bead autofluor 19106*, Anthrax LF inh2 -16, BoNT-A LC inh2 -68 and BoNT F protease inconclusive.
Screening Cc1cc(C)c(S(=O)(=O)N2CCCCC2CCNC(=O)C(=O)NCc2cccnc2)c(C)c1 (stereo not given) returned Bead autofluor inconclusive, Anthrax LF inh2 0, BoNT-A LC inh2 -3 and BoNT F protease 0.
Screening O=C(O)c1ccc(F)c(S(=O)(=O)Nc2ccccc2Cl)c1 returned Bead autofluor 23288*, Anthrax LF inh2 0, BoNT-A LC inh2 0 and BoNT F protease 0.
COC(=O)c1ccccc1NC(=O)COC(=O)c1ccc(C)c(NC(=O)c2ccco2)c1 was read as Bead autofluor 21306*, Anthrax LF inh2 0, BoNT-A LC inh2 inconclusive and BoNT F protease 0.
NC(=O)Cn1c(=O)n(CCc2ccccc2)c(=O)c2c3c(sc21)CCCC3 was read as Bead autofluor 16478*, Anthrax LF inh2 -3, BoNT-A LC inh2 -1 and BoNT F protease -5.
`Cc1ccc2nc(SCC(=O)c3cc(C)n(C)c3C)[nH]c2c1` gave Bead autofluor 2270, Anthrax LF inh2 -4, BoNT-A LC inh2 0 and BoNT F protease 2.
Screening Cc1ccc2nc(N/N=C/c3ccccc3C#N)nc(-c3ccccc3)c2c1 returned Bead autofluor 17384*, Anthrax LF inh2 -3, BoNT-A LC inh2 -2 and BoNT F protease -5.
For CCOC(=O)c1ccc(-c2cccc(C(F)(F)F)c2)nc1C the results were Bead autofluor 22705*, Anthrax LF inh2 -2, BoNT-A LC inh2 1 and BoNT F protease -3.
`CCC1(C)COC2(OC1)C(=O)Nc1ccccc12` (stereo not given) gave Bead autofluor 20257*, Anthrax LF inh2 1, BoNT-A LC inh2 0 and BoNT F protease 0.
COc1ccc(CN2CCN(C3CCC3)CC2CCO)cc1C (stereo not given) was read as Bead autofluor 3488, Anthrax LF inh2 13, BoNT-A LC inh2 inconclusive and BoNT F protease inconclusive.
Screening COC(=O)c1cc(S(=O)(=O)NC2CCCCC2)cn1C returned Bead autofluor 5458, Anthrax LF inh2 1, BoNT-A LC inh2 1 and BoNT F protease 5.
Screening O=S(=O)(N/N=C/c1ccc2c(c1)OCCO2)c1ccccc1 returned Bead autofluor 22257*, Anthrax LF inh2 -1, BoNT-A LC inh2 0 and BoNT F protease 1.
Screening O=C(NCc1ccc2c(c1)OCO2)C1CCN(c2ncccn2)CC1 returned Bead autofluor 21984*, Anthrax LF inh2 0, BoNT-A LC inh2 inconclusive and BoNT F protease 0.
For CSc1ccccc1C(=O)NCCCOC(C)C the results were Bead autofluor 21738*, Anthrax LF inh2 0, BoNT-A LC inh2 4 and BoNT F protease 1.
For COc1nc(N)nc(N)c1NS(=O)(=O)c1ccc(C)cc1 the results were Bead autofluor 5672, Anthrax LF inh2 -2, BoNT-A LC inh2 5 and BoNT F protease 13.
